In PubChem BioAssay (EPA / NIEHS) one finds outcome data, which are given here for 40 molecules.

The structures appear in SMILES notation. The source made the active and inactive calls. How the source made its calls: active means hit-call score of the fitted dose curve at least 0.9, where 1 is the maximum; inactive means score below 0.9.

Chain of Transcription factor E2F1 (Homo sapiens) (Q01094 whole entry, looked up): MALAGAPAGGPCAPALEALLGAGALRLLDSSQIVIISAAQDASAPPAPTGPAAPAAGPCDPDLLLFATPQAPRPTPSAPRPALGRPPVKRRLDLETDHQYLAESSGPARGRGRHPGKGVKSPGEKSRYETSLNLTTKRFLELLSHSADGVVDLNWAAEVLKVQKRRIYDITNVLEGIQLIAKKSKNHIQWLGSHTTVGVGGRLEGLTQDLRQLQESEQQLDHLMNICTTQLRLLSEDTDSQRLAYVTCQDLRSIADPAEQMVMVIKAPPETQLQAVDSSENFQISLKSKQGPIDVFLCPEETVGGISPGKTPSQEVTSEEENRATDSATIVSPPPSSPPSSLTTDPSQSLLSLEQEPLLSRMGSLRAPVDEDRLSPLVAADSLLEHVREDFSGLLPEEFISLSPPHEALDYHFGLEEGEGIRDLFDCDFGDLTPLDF

The experiment concerns the target Transcription factor E2F1 (Homo sapiens) (UniProt Q01094). Put plainly: ATG_E2F_CIS: Attagene CIS-FACTORIAL HepG2 Assay for human E2F Transcription Factor 1 (AID 2282935). The settings on record: HepG2 Attagene cis-reporter, E2F reporter RNA transcripts; actives raise or lower the signal. As to the method: ATG_CIS is a cell-based, multiplexed-readout assay that uses HepG2, a human liver cell line, with measurements taken at 24 hours after chemical dosing in a 24-well plate.ATG_E2F_CIS is one of 52 assay component(s) measured or calculated from the ATG_CIS assay. It is designed to make measurements of mRNA induction, a form of inducible reporter, as detected with fluorescence intensity signals by Reverse transcription polymerase chain reaction (RT-PCR) and Capillary electrophoresis technology.Data from the assay component ATG_E2F_CIS was analyzed into 1 assay endpoint. This assay endpoint, ATG_E2F_CIS, was analyzed with bidirectional fitting relative to DMSO as the negative control and baseline of activity. Using a type of inducible reporter, measures of mRNA for gain or loss-of-signal activity can be used to understand the reporter gene at the transcription factor-level as they relate to the gene E2F1. Furthermore, this assay endpoint can be referred to as a primary readout, because this assay has produced multiple assay endpoints where this one serves a reporter gene function. To generalize the intended target to other relatable targets, this assay endpoint is annotated to the dna binding intended target family, where the subfamily is E2F transcription factor.
Human liver HepG2 cells are transiently transfected with multiple reporter transcription units (MRTUs) in 6-well plates using FuGene 6 reagent (Roche; 3 ml FuGene/1 mg DNA). The MRTU constructs are regulated by a cis-regulating element (promoter). […] A major difference between the CIS and TRANS system is that in CIS activities of endogenous TFs are measured, whereas the TRANS assay evaluates changes in activities of exogenous, chimeric NR-Gal4 proteins. […] At the end of 24 hour incubation, total RNA was isolated using TriZol reagent (Invitrogen). The isolated RNA is then reverse-transcribed using oligo(dT) primer and Mo-MLV reverse transcriptase (Invitrogen) with DNAse I (Ambion) treatment for 30 min. The one-tenth of the produced cDNA was amplified by PCR using Taq DNA polymerase (Invitrogen) and two reporter sequence-specific primers. The PCR products were fluorescently labeled by primer extension with 6-arboxyfluorescein (6-FAM) 5'-labeled reporter sequence-specific primer (2 min at 95 C, 20 s at 68 C and 10 min at 72 C) and these products were digested with 5U of HpaI (New England Biolabs) for 2h at 37 C. The fragments were purified using Qiaquick PCR columns (Qiagen), analyzed on an ABI 3130xL genetic analyzer (Applied Biosystems) with peak positions identified by using a set of X-rhodamine (ROX)-labeled MapMarker1000 molecular weight standards (BioVentures). The raw capillary electrophoresis data was processed using Attagraph software (Attagene).
Consider `CN1CCCC1=O`, for which the call was inactive.
With `CC(C)(C)c1cc(O)c(C(C)(C)C)cc1O`, the molecule was called inactive.
For `O=C(O)Cc1ccccc1Nc1c(Cl)cccc1Cl` the value was “inactive”; for `CCCCCCCCCCCC(=O)OC`, “inactive”.
For `CCCCCCCCCCC` the value was “inactive”; for `C[C@]12C=CC(=O)C=C1CC[C@@H]1[C@@H]2C(=O)C[C@@]2(C)[C@H]1CC[C@]2(O)C(=O)CO`, “inactive”.
For `CN[C@H]1CC[C@@H](c2ccc(Cl)c(Cl)c2)c2ccc(S(N)(=O)=O)cc21`, the molecule was classed as inactive.
As for `Cc1ccc(Cl)cc1`, the molecule was called inactive.
For `CC1=C(/C=C/C(C)=C/C=C/C(C)=C/CO)C(C)(C)CCC1` the value was “inactive”; for `Cc1ccc2ncccc2c1`, “inactive”.
For `O=c1c(O)c(-c2ccc(O)c(O)c2)oc2cc(O)cc(O)c12` the value was “inactive”.
In the case of `CCNc1cccc(C)c1`, the call was inactive.
For `COCCOC[C@H](CC1(C(=O)NC2CCC(C(=O)O)CC2)CCCC1)C(=O)Oc1ccc2c(c1)CCC2` (stereo not given in full), the result was inactive.
Consider `CC=Cc1ccc(O)c(OC)c1`, for which the molecule was called inactive.
Consider `Cc1cccc([N+](=O)[O-])c1C`, for which the result was inactive.
`CN1CCN(Cc2cc(-c3ccc4[nH]c(=O)oc4c3)co2)[C@@H](c2ccc(F)cc2)C1`: the molecule was classed as inactive.
As to `CCCCCCCCCCCCCCCC`, the molecule was classed as inactive.
For `Cc1ccc(C)c(C)c1` the value was “inactive”.
For `COc1cc(C=O)ccc1O` the value was “inactive”; for `Cc1c(C(=O)O)c(O)cc2c1C(=O)c1c(O)c([C@@H]3O[C@H](CO)[C@@H](O)[C@H](O)[C@H]3O)c(O)c(O)c1C2=O`, “inactive”.
Turning to `CCCCC(CC)COC(=O)CC(C(=O)OCC(CC)CCCC)S(=O)(=O)O` (stereo not given), the result was inactive.
As for `FC(F)(F)C(F)(F)C(F)(F)C(F)(F)C(F)(F)C(F)(F)CCI`, the molecule was classed as inactive.
`COc1cc(/C=C/C(=O)CC(=O)/C=C/c2ccc(O)c(OC)c2)ccc1O`: the molecule was classed as inactive.
As to `CC(=O)C(C)=CC1C(C)=CCCC1(C)C` (stereo not given), the call was inactive.
For `COc1ccc(C)cc1N` the value was “inactive”.
For `NCCO` the value was “inactive”; for `Oc1ccc2ccccc2c1N=Nc1ccccc1`, “inactive”.
On to `CC(=O)OC/C=C(\C)CCC=C(C)C`, for which the molecule was called inactive.
For `CNC(=O)[C@H]1O[C@@H](n2cnc3c(NCc4cc(Cl)ccc4OCc4cc(C)no4)ncnc32)[C@H](O)[C@@H]1N` the value was “inactive”.
As to `CC(C)c1ccc(C(=O)N=C(N)N)cc1S(C)(=O)=O`, the molecule was classed as inactive.
For the molecule `O=C(O)CCCCC(=O)O`, the call was inactive.
Regarding `OC[C@@H](O)[C@@H](O)[C@H](O)[C@H](O)CO`, the molecule was classed as inactive.
As for `COc1cccc2c1C(=O)c1c(O)c3c(c(O)c1C2=O)C[C@@](O)(C(=O)CO)C[C@@H]3O[C@H]1C[C@H](N)[C@H](O)[C@H](C)O1`, the molecule was called inactive.
With `CC1(C)CC(N=C=O)CC(C)(CN=C=O)C1` (stereo not given), the result was inactive.
For `c1cc(-c2ccncc2)ccn1` the value was “inactive”; for `CCOc1ccc2c(c1)C(C)=CC(C)(C)N2`, “inactive”; for `COc1ccc2c(c1)c(CC(=O)O)c(C)n2C(=O)c1ccc(Cl)cc1`, “inactive”.
In the case of `O=c1[nH]cc(F)c(=O)[nH]1`, the result was inactive.
For `Nc1ccccc1N`, the result was inactive.
`NS(=O)(=O)c1cc2c(cc1Cl)NCNS2(=O)=O`: the call was inactive.
